Test results reported in PubChem BioAssay (NCATS).
Inconclusive results are not listed. Entries that show only a call come without a potency. A number with no mark means an inactive call. The source made the active and inactive calls. The call rests on the fitted dose curve; in most records, active means well fitted curve in the direction sought with a large enough effect; inconclusive means small, poorly fitted or top-dose-only effect, or another doubt; inactive means no such curve, though single readings can be large; an effect the other way counts as inactive or inconclusive.

Legend:
Hek293T = test: Primary qHTS to identify gynecologic anti-cancer compounds using libraries of approved drugs and bioactive compounds (AID 1345084); conditions: Gynecologic cancer cell panel viability, ATPlite luminescence, 48 h, control line for the selectivity index; series mostly up to 57.5 µM; further: nearly all actives have a fitted effect of over 55% in size
Procedure, shortened: (§1)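 48 h compound exposure at 37 C, 5% CO2; five-point qHTS. ATPlite luminescence readout of cell ATP.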

JEG-3 = test: as above; conditions: Gynecologic cancer cell panel viability, ATPlite luminescence, 48 h; series mostly up to 57.5 µM
Procedure, shortened: as §1

OV90 = test: as above; conditions: Gynecologic cancer cell panel viability, ATPlite luminescence, 48 h; series mostly up to 57.5 µM
Procedure, shortened: as §1

PA-1 = test: as above; conditions: Gynecologic cancer cell panel viability, ATPlite luminescence, 48 h; series mostly up to 57.5 µM
Procedure, shortened: as §1

SKOV3 = test: as above; conditions: Gynecologic cancer cell panel viability, ATPlite luminescence, 48 h; series mostly up to 57.5 µM
Procedure, shortened: as §1

Tov-21-G = test: as above; conditions: Gynecologic cancer cell panel viability, ATPlite luminescence, 48 h; series mostly up to 57.5 µM
Procedure, shortened: as §1

Tov112D = test: as above; conditions: Gynecologic cancer cell panel viability, ATPlite luminescence, 48 h; series mostly up to 57.5 µM
Procedure, shortened: as §1

[1] = Drug repurposing screens with cells derived from glioblastoma tumor samples (AID 1345199); conditions: GBM patient neurospheres viability, ATP luminescence, 48 h; further: nearly all actives have a fitted effect of over 40% in size; further: potency means the concentration at half of the fitted maximal effect
Procedure, shortened: (§2)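 Primary testing used CD133+ neurospheres from four GBM patients, seven concentrations, 48 h exposure and ATP-based viability; confirmation added three slower-growing patient lines.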

astro = test: as above; conditions: viability, ATP luminescence, 48 h; series mostly up to 45.9 µM
Procedure, shortened: as §2

[2] = at 20 µM (top of the series), tumour line C
[3] = at 21.2 µM (top of the series), tumour line B
[4] = at 21.2 µM (top of the series), tumour line D
[5] = at 45.9 µM (top of the series), tumour line D
[6] = at 45.9 µM (top of the series), tumour line B
[7] = at 46.1 µM (top of the series), tumour line C

Row | SMILES | Potency (Hek293T) | Potency (JEG-3) | Potency (OV90) | Potency (PA-1) | Potency (SKOV3) | Potency (Tov-21-G) | Potency (Tov112D) | activity, negative = cell killing [1, 2] | activity, negative = cell killing [1, 3] | activity, negative = cell killing [1, 4] | Potency (astro) | activity, negative = cell killing [1, 5] | Potency ([1]; tumour line A) | Potency ([1]; tumour line C) | activity, negative = cell killing [1, 6] | Potency ([1]; tumour line D) | activity, negative = cell killing [1, 7]
1 | CCOC(=O)Nc1ccc2c(c1)N(C(=O)CCN1CCOCC1)c1ccccc1S2 | inactive | inactive | inactive | inactive | inactive | inactive | inactive | -16.1% | -11.1% | -19.6% | inactive |  |  |  |  |  | 
2 | O=C(NC1CCN(CCc2c[nH]c3ccccc23)CC1)c1ccccc1 | inactive | inactive | inactive | inactive | inactive | inactive | inactive |  |  |  | inactive | -28% | 11.2 µM (active) | 20.6 µM (active) |  |  | 
3 | O=C1c2cccc3c2[C@H](CCC3)CN1[C@@H]1CN2CCC1CC2 | inactive | inactive | inactive | inactive | inactive | inactive | inactive |  |  |  | inactive |  | 11.2 µM (active) |  | -28.4% | 11.2 µM (active) | 
4 | O=C(Nc1ccc([N+](=O)[O-])cc1)Nc1ccc([N+](=O)[O-])cc1 | inactive | inactive | inactive | inactive | inactive | inactive | inactive |  |  |  | inactive | -14.3% |  |  |  |  | -15.7%
5 | C[N+]1(C)CCC(=C(c2ccccc2)c2ccccc2)CC1 | inactive | inactive | inactive | inactive | inactive | inactive | inactive | 3.13% | -8.97% | 4.56% | inactive |  |  |  |  |  | 
6 | CO[C@H]1C=CO[C@@]2(C)Oc3c(C)c(O)c4c(O)c(c(/C=N/N5CCN(C)CC5)c(O)c4c3C2=O)NC(=O)/C(C)=C\C=C[C@H](C)[C@H](O)[C@@H](C)[C@@H](O)[C@@H](C)[C@H](OC(C)=O)[C@@H]1C | inactive | inactive | inactive | inactive | inactive | inactive | inactive |  |  |  | 31.6 µM (active) |  |  |  |  |  | 
7 | CC1(C)OC[C@@H]2O[C@@]3(C(=O)O)OC(C)(C)O[C@H]3[C@@H]2O1 | inactive | inactive | inactive | inactive | inactive | inactive | inactive |  |  |  | inactive | 2.89% |  |  | 2.23% |  | -11.9%
8 | c1ccc(CC2=NCCN2)cc1 | inactive | inactive | inactive | inactive | inactive | inactive | inactive | -9.44% | -1.18% | -24.9% | inactive |  |  |  |  |  | 
9 | C=C1c2cccc(O)c2C(O)=C2C(=O)[C@]3(O)C(O)=C(C(N)=O)C(=O)[C@@H](N(C)C)[C@@H]3[C@@H](O)[C@H]12 | inactive | inactive | inactive | inactive | inactive | inactive | inactive | -24.5% | -7.73% |  | inactive |  |  |  |  |  | 
10 | Cc1ccccc1OCC(O)CO (configuration not stated) | inactive | inactive | inactive | inactive | inactive | inactive | inactive |  |  |  | inactive | -9.22% |  |  | -8.02% |  | -19.6%
11 | C[C@]12CCC(=O)C=C1C=C[C@@H]1[C@@H]2CC[C@@]2(C)[C@H]1CC[C@@]21CCC(=O)O1 | inactive | inactive | inactive | inactive | inactive | inactive | inactive |  |  |  | inactive |  |  |  | -20% |  | 
12 | CC(C(=O)O)c1cccc(Oc2ccccc2)c1 (configuration not stated) | inactive | inactive | inactive | inactive | inactive | inactive | inactive | 4.85% | -4.71% | -19.7% | inactive |  |  |  |  |  | 
13 | O=C1[C@H](CC[C@H](O)c2ccc(F)cc2)[C@@H](c2ccc(O)cc2)N1c1ccc(F)cc1 | inactive | inactive | inactive | inactive | inactive | inactive | inactive |  |  |  | inactive | -13.5% |  |  | -11.2% |  | 1.66%
14 | CO[C@]12C[C@@H](COC(=O)c3cncc(Br)c3)CN(C)[C@@H]1Cc1cn(C)c3cccc2c13 | inactive | inactive | inactive | inactive | inactive | inactive | inactive |  |  |  | inactive | -16.6% |  |  | -27.1% |  | -7.09%
